The text below walks through data of PubChem BioAssay AID1626 (SRMLSC, 2009).

Screen size: about 220,000 compounds; about 2,000 (0.91%) were called active. Inconclusive results (about 2%) are left out. The list is a sample of the results. Entries with a potency or affinity are not part of this list. Values without a mark were called inactive. Rule as the data show it: inconclusive = inhibition above about 80% without an active follow-up result; inactive = below that; test concentration not stated here.

In general, inhibition refers to the drop in the measured response relative to a control, in per cent.

The test in a line: M. tuberculosis H37Rv growth inhibitors, H37Rv strain (AID 1626).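 Also: bacteria incubated seven days before Alamar blue readout; 0% = bacteria only wells and 100% = bacteria with antibiotic wells.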 The note with it: stronger effect = higher value, concentration not given here.
As to `CC(=O)Nc1ccc(OCC(O)Cn2c(C)nc3ccccc32)cc1` (stereo not drawn), the inhibition was 5.23%.
On to `O=C(OC1CCCCC1=O)c1cc(Cl)ccc1[N+](=O)[O-]` (stereo not drawn), for which the inhibition is -3.33%.
For `Cc1ccc(NC2(c3nnnn3-c3c(C)cccc3C)CCCCC2)cc1` the value was 16.4%; for `CCOC(=O)c1csc(COc2ccc(OC)cc2)n1`, -4.8%; for `CC(=O)c1csc(COc2ccccc2)n1`, -10.3%.
With `Cc1cccc2nc(CSc3nnc(N)s3)cn12` the figure was 0.64%.
Take `Cc1ccc(C(=O)N/C(=C/c2ccc(-c3ccc(Br)cc3)o2)C(=O)NC2CCS(=O)(=O)C2)cc1` (stereo not drawn): the inhibition was 2.02%.
For `CCNc1ccc(C(=O)OCC)cc1NC(=O)c1cc(S(=O)(=O)N2CCOCC2)ccc1C` the value was 0.89%.
With `O=C(CN1CC(=O)Oc2ccccc21)NCc1ccco1` the figure was 0.53%; with `CCc1cc(-c2n[nH]c(C)c2-c2nc(C)cs2)c(O)cc1OC`, 4.46%.
For the molecule `Cc1nn(Cc2ccccc2)c(Cl)c1C(=O)NC1CCCc2ccccc21` (stereo not drawn), the inhibition is 12.6%.
For `CCCNC(=O)C1CC(=O)N(c2ccc(OCC(=O)Nc3cc(C)cc(C)c3)cc2)C1` (stereo not drawn) the value was -2.31%; for `CCOC(=O)COc1ccccc1/C=C\[N+](=O)[O-]`, 11.3%; for `O=[N+]([O-])/C=C/c1c(OCc2ccccc2)ccc2ccccc12`, 42%.
With `O=C(CSc1nnc(Cc2cc(=O)[nH]c(=O)[nH]2)n1-c1ccc(Cl)cc1)NC1CCCC1` the figure was -1.17%; with `COc1cccc(C2=CC(c3ccc(OC)c(OC)c3OC)n3nnnc3N2)c1` (stereo not drawn), -9.14%.
With `COc1ccc(OC)c(C2C=C(c3ccc(C)c(C)c3)Nc3nnnn32)c1` (stereo not drawn) the figure was 6.69%.
In the case of `COc1ccc(C(=O)N(C)C2CCN(C)CC2)cc1S(=O)(=O)Nc1cc(Cl)ccc1Cl`, the inhibition is -15.1%.
For `Cc1nc(=S)c2c([nH]1)-c1ccccc1CC21CCCCC1` the value was 6.17%; for `Cn1c(/C=N/O)nc2ccccc21`, -6.75%; for `Cc1ccc(C(=O)N/N=C/c2nc3ccccc3n2C)cc1`, 62.7%.
For `Cc1ccc2cc(/C=N/NC(=O)c3ccccc3[N+](=O)[O-])c(Cl)nc2c1` the value was -0.86%; for `Cc1nn(CC(=O)Nc2ccccn2)c(C)c1[N+](=O)[O-]`, -1.31%; for `COc1cccc(C(=O)NCc2cccnc2)c1`, -9.43%.
Turning to `COc1ccc(C(=O)NCc2cccnc2)cc1OC`, the inhibition is -4.7%.
On to `CCOc1cc(/C=C2/SC(=Nc3ccccc3)N(Cc3cccnc3)C2=O)ccc1OCC#N`, for which the inhibition was -1.44%.
For `CN1C(=O)/C(=C/c2ccccc2Cl)Sc2ccc(C(=O)NCc3cccnc3)cc21` the value was 34.2%; for `Cc1ccc(NC(=O)COc2ccc(/C=C3/SC(=Nc4ccccc4)N(Cc4cccnc4)C3=O)cc2)cc1`, 2.56%; for `CCOc1ccc(/C=C2/Sc3ccc(C(=O)N4CCN(C(=O)c5ccco5)CC4)cc3N(C)C2=O)cc1OC`, -1.76%.
For `COc1ccc(N(C(=O)Nc2ccc(Cl)cc2)C2=NCCC2)cc1` the value was -4.11%.
On to `CCCN(CCC)CCCNC(=S)Nc1ccc2nc(N3CCN(C)CC3)cc(C)c2c1`, for which the inhibition was -1.09%.
Regarding `CCN(CC)C(NC(=O)Cc1ccccc1)C(Cl)(Cl)Cl` (stereo not drawn), the inhibition is -7.35%.
For `O=c1[nH]c(-c2cccnc2)nc2sc(-c3ccccc3)cc12` the value was 6.5%; for `c1ccc(-c2nc3ccccc3[nH]2)nc1`, -3.79%; for `O=c1[nH]c(-c2ccccn2)cc2ccccc12`, -4.45%.
Consider `O=c1[nH]c(-c2ccccc2)nc2sc(-c3ccccc3)cc12`, for which the inhibition was 0.66%.
For `Cc1sc2nc(-c3ccccc3)[nH]c(=O)c2c1-c1ccccc1` the value was -4.26%.
For `c1ccc(-c2nc3cc4ccccc4cc3[nH]2)nc1` the value was -3.91%; for `O=c1[nH]c(-c2ccncc2)nc2ccccc12`, -5.72%; for `Cc1sc2nc(-c3ccncc3)[nH]c(=O)c2c1-c1ccccc1`, -3.4%.
With `O=[N+]([O-])c1cc(C(F)(F)F)ccc1NCCCN1CCOCC1` the figure was 7.61%.
As to `COc1cc(C(=O)Nc2cc(C)cc(C)c2)c(-n2cnnn2)cc1OC`, the inhibition is 5.79%.
With `CCC(C)OC(=O)C1=C(C)O[C@]23OC(N)=C(C#N)[C@]12C(=O)c1ccccc13` (stereo partly drawn) the figure was 3.72%; with `Clc1ccc(-c2ccn[nH]2)cc1`, 58.5%; with `COC(=O)c1ccc(NS(=O)(=O)c2ccc3c(c2)oc(=O)n3C)cc1`, -7.58%.
With `CCOC(=O)C1CCN(c2nc(C)cc(C)c2C#N)CC1`, the inhibition is 2.49%.
In the case of `Cc1cc(C)nc(SC2=CS(=O)(=O)c3ccccc32)n1`, the inhibition is 3.84%.
In the case of `Cn1c(SC2=CS(=O)(=O)c3ccccc32)nc2ccccc21`, the inhibition is 54.9%.
For `CCOC(=O)c1sc(NC(=O)CSc2nncn2C)nc1C` the value was 4.68%; for `O=C(c1ccc(N2C(=O)C3C4c5ccccc5C(c5ccccc54)C3C2=O)cc1)N1CCOCC1` (stereo not drawn), -4.29%.
For `COC(=O)c1sc(OC)cc1OCc1ccc(C)cc1` the value was -1.7%; for `COc1ccccc1NC(=O)c1ccc([N+](=O)[O-])cc1[N+](=O)[O-]`, 3.09%; for `CCC(NC(=O)c1ccc([N+](=O)[O-])cc1[N+](=O)[O-])c1ccccc1` (stereo not drawn), -5.13%.
On to `CCCSc1ccc(-c2nn(-c3ccccc3)cc2/C=C(/C#N)C(=O)NCCCOC)cc1`, for which the inhibition was -7.18%.
As for `N#C/C(=C\c1ccc([N+](=O)[O-])cc1)C(=O)NCCCn1ccnc1`, the inhibition was 3.27%.
For `O=C(NCCCn1ccnc1)c1cn(-c2ccccc2)nc1-c1ccc(F)cc1` the value was 4.17%; for `CCSc1ccc(-c2nn(-c3ccccc3)cc2/C=C(/C#N)C(=O)NCCCOC)cc1`, -5.12%.
For `CSCCC(NS(=O)(=O)c1ccc(Cl)cc1)C(=O)OCC(=O)c1c(C)[nH]c2ccccc12` (stereo not drawn) the value was -2.72%; for `C/C=C(\C)C(=O)N1CC2(CC(c3cccc(NC(=O)CC(c4ccccc4)c4ccccc4)c3)=NO2)C[C@H]1C(N)=O` (stereo partly drawn), 4.13%; for `COc1ccccc1C(=O)C1CCCN(C(=O)CCC(=O)c2ccccc2)C1` (stereo not drawn), 4.79%.
For `O=C(CNc1cccc2ccccc12)N/N=C/C=C/c1ccco1` the value was -2.95%.
As to `CCOC(=O)c1c(C)n(-c2ccc(C)cc2)c2ccc(OCC(O)CNCC3CCCO3)cc12` (stereo not drawn), the inhibition is 0.55%.
For `CCOC(=O)c1c(C)n(-c2ccc(C)cc2)c2ccc(OCC(O)CN3CCN(C)CC3)cc12` (stereo not drawn) the value was -2.8%.
For the molecule `Cc1cccc(N(C(=O)C(F)(F)F)C(C(=O)NC2CCCCC2)c2cccs2)c1` (stereo not drawn), the inhibition was -0.05%.
With `Cc1ccc(-c2csc(NC(=O)/C=C/c3cccs3)n2)cc1C` the figure was 51.8%; with `Cc1cccc(NC(=O)/C=C/c2cccs2)n1`, -10.1%; with `O=C(/C=C/c1cccs1)Nc1nc(-c2ccccc2)cs1`, -0.14%.
Consider `O=C(/C=C/c1cccs1)Nc1nccs1`, for which the inhibition is -4.27%.
As to `Cn1nc(C(=O)Nc2sccc2C(N)=O)ccc1=O`, the inhibition was -1.96%.
For `COc1ccc2oc(=O)c(C(=O)N3CCN(c4ccccc4C)CC3)cc2c1` the value was -3.36%; for `N#C/C(=C\c1sc(N2CCOCC2)nc1-c1ccccc1)C(=O)Nc1cccc2ccccc12`, 49.2%; for `O=C(N/N=C/c1sc(N2CCOCC2)nc1-c1ccccc1)c1ccccc1F`, -7.96%.
`COC(=O)c1ccc(-n2nnnc2SCc2nn[nH]n2)cc1`: the inhibition is -5.62%.
For `Cn1c(N)c(C(=O)CSc2ncn[nH]2)c(=O)n(C)c1=O`, the inhibition was -13.1%.
For `COc1ccc(Nc2c3c(nc4c(-c5ccccc5)c(C)nn24)CCC3)cc1` the value was 13.4%; for `Cc1nn2c(NCCN(C)C)c3c(nc2c1-c1ccccc1)CCC3`, -3.03%.
With `Cc1nn2c(NCCCN(C)C)c3c(nc2c1-c1ccccc1)CCCC3` the figure was 10.8%; with `Cc1nn2c(Nc3ccccc3)c3c(nc2c1-c1ccccc1)CCC3`, 7.77%; with `COc1ccc(C(C)=O)cc1CSc1nnc(-c2ccncc2)n1C`, -2.28%.
With `Cn1c(-c2csc(-c3cccc(C(F)(F)F)c3)n2)n[nH]c1=S` the figure was 3.67%.
On to `Cc1ccc(C(=O)NCCSC2CCCCC2)cc1S(=O)(=O)Nc1ccccc1`, for which the inhibition was -1.4%.
For `O=C(NCc1cccnc1)C(C(=O)c1ccc(F)cc1)n1ccccc1=O` (stereo not drawn) the value was -8.48%; for `CCC(=O)NCCc1nc2ccccc2n1CC(=O)c1ccccc1`, -2.01%; for `C=CCn1c(=O)c2ccccc2n2c(SCC(=O)c3ccccc3)nnc12`, 6.67%.
For the molecule `CCN(CC)CCOc1ccc(/C(=C(/Cl)c2ccccc2)c2ccccc2)cc1`, the inhibition is 41%.
With `CN(C)CCOc1ccc(/C(=C(/CCCl)c2ccccc2)c2ccccc2)cc1` the figure was 59.6%; with `CCCC(=O)Nc1ccc(C(=O)n2nnc3ccccc32)cc1`, -6.7%; with `COc1ccccc1N1CCN(c2cc(=O)n(Cc3ccc(F)cc3)c(=O)[nH]2)CC1`, 12.4%.
On to `O=S(=O)(c1cccs1)N1CCN(c2ccc(O)cc2)CC1`, for which the inhibition was -12.2%.
On to `Cc1ccc(CN(Cc2ccco2)C(=S)NCC(=O)NC2CC2)cc1`, for which the inhibition is 5.98%.
For `CCc1nnc(NC(=O)c2ccc(OC)cc2)s1` the value was 2.91%.
For `CCOc1ccccc1C(=O)Nc1nnc(CC)s1` the value was -4.9%.
With `CCc1nnc(NC(=O)c2cc(C)nc3ccccc23)s1` the figure was -1.08%.
As to `O=C(Nc1ccccc1)c1ccc2ccccc2n1`, the inhibition was 8.34%.
As for `Cc1nc2ccc(NC(=O)c3ccc4ccccc4n3)cc2s1`, the inhibition is -4.06%.
With `CCc1nnc(NS(=O)(=O)c2ccc(NC(=O)c3cc4ccccc4oc3=O)cc2)s1` the figure was 61.4%.
For `CCOC(=O)c1c(-c2ccccc2)csc1NC(=S)NC` the value was 18.6%.
For `Cc1sc(NC(=O)c2cc3ccccc3oc2=O)c(C(=O)OC(C)C)c1-c1ccccc1` the value was -5.1%.
